The panel holds about 83,000 compounds, 20% with a hit somewhere; the sample as a whole holds those more often.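 Activity criterion: percent growth below 10, measured after cells in 96-well plates were exposed to a single compound concentration for 48 hours.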 A number with no mark means an inactive call. Activity calls are given as the source filed them.
What was measured:
Test in all cases: NCI-60 one-dose screen, 48 h (100 = growth as untreated, 0 = no growth, -100 = all killed)
Conditions in all cases: 10 µM unless noted
HCT-15 colon = tested on: HCT-15 colon
HT29 colon = tested on: HT29 colon
SNB-75 CNS = tested on: SNB-75 CNS
SNB-19 CNS = tested on: SNB-19 CNS
U251 CNS = tested on: U251 CNS
PC-3 prostate = tested on: PC-3 prostate
SK-MEL-5 melanoma = tested on: SK-MEL-5 melanoma
UACC-62 melanoma = tested on: UACC-62 melanoma
LOX IMVI melanoma = tested on: LOX IMVI melanoma
SK-MEL-28 melanoma = tested on: SK-MEL-28 melanoma

| SMILES | growth (HCT-15 colon) | growth (HT29 colon) | growth (SNB-75 CNS) | growth (SNB-19 CNS) | growth (U251 CNS) | growth (PC-3 prostate) | growth (SK-MEL-5 melanoma) | growth (UACC-62 melanoma) | growth (LOX IMVI melanoma) | growth (SK-MEL-28 melanoma) |
| --- | --- | --- | --- | --- | --- | --- | --- | --- | --- | --- |
| COP(=O)(OC)C(C)(C)CC(=O)CC(C#N)(C#N)C(C#N)C#N | 93.3% | 107% | 98.2% | 99.3% | 97.3% | 92.5% | 101% | 96.1% | 100% | 104% |
| COC(=O)c1c2c(c(C)[n+]([O-])c1C)C(=O)C=C(NCc1ccc(Br)cc1)C2=O | -63% (active) | -5.46% (active) | -98.6% (active) | -87.2% (active) | -41% (active) | -11.1% (active) | -97.5% (active) | -59.5% (active) | -75.7% (active) | -39.6% (active) |
| C[C@]12C=CC(=O)C=C1CCC1C2[C@@H](O)C[C@@]2(C)C1CC[C@]2(O)C(=O)COC(=O)CCC(=O)O (stereo not given in full) | 105% | 105% | 120% | 104% | 103% | 93.4% | 113% | 104% | 102% | 107% |
| CCc1n(Cc2ccc3ccccc3c2)cc[n+]1Cc1ccc2ccccc2c1 | 70.1% | -32.2% (active) | -5.96% (active) | 5.41% (active) | 4.23% (active) | 2.65% (active) | -93.3% (active) | -43.1% (active) | 1.9% (active) | 2.03% (active) |
| Cc1ccc(-n2c(=S)[nH]c3sc4c(c3c2=O)CCC(=O)C4)cc1 | 25% | 55.9% | 28.1% | 30.9% | 36.7% | 41% | 26.7% | 10.3% | 36.3% | 53% |
| Fc1ccc(Nc2nc3nonc3nc2Nc2ccc(I)cc2)cc1 | 6.8% (active) | 3% (active) | -5.57% (active) | 18.6% | -45% (active) | 4.86% (active) | -72.7% (active) | -21.4% (active) | -26.9% (active) | 17.1% |
| CCCCNC(=O)Oc1ccc(/C(=C(/CC)Cc2ccccc2)c2ccc(OCCN3CCCCCC3)cc2)cc1 | -29.9% (active) | -21% (active) | 61.2% | 45.2% | 25.7% | 39.8% | 13.1% | 24% | -93.6% (active) | -6.15% (active) |
| COc1ccc2c(c1)[n+]([O-])c(C(=O)/C=C/C=C(\Cl)c1cc(OC)c(OC)c(OC)c1)c(C)[n+]2[O-] | 95.4% | 101% | -26% (active) | 55.9% | 8.58% (active) | 93% | 121% | 68.2% | 41.7% | 99.1% |
| O=C1C(Cl)=C(Nc2ccc(O)cc2)C(=O)N1Cc1ccc(Cl)cc1 | 19.7% | 11% | 59% | 69.5% | 47.1% | 45.9% | 50.7% | 65.3% | 57.7% | 61.6% |
| Cn1ccc2c3c(ccc21)CC3=O | 105% | 116% | 97.7% | 105% | 111% | 110% | 115% | 99.1% | 119% | 112% |
| CN1CCN(C(=O)c2ccc(NC(=O)Nc3ccc(-c4nc(N5CCOCC5)c5cccn5n4)cc3)cc2)CC1 | 13.2% | 5.74% (active) | -37.7% (active) | 3.27% (active) | 3.91% (active) | 5.5% (active) | -61.6% (active) | -41.3% (active) | -3.2% (active) | -18.4% (active) |
| COc1ccc(/C=C2\COc3ccc(O)cc3C2=O)c(OC)c1OC | 48.8% | 68.5% | 83% | 80.6% | 60.8% | 77.1% | 89.9% | 78.7% | 44.3% | 99.2% |
| CCN1CC(=O)N(/N=C2\C(=O)Nc3ccccc32)C1=S | 95.1% | 102% | 80.3% | 91.9% | 99.2% | 92% | 79.4% | 76.4% | 86.5% | 111% |
| CCOc1ccc(NC(=O)CSc2oc(-c3ccccc3)nc2S(=O)(=O)c2ccc(F)cc2)cc1 | 77% | 73.7% | 103% | 88% | 53.4% | 55.7% | 79.7% | 62.8% | 74.1% | 72.6% |
| Cc1ccccc1Cn1cnc2ccc(-c3cc(NC(=O)c4ccc(NC5CCN(C)CC5)cc4)n[nH]3)cc21 | 102% | 56.6% | -11.4% (active) | 95% | 75.9% | 68.8% | 79.3% | 73.2% | 56.7% | 92.2% |
| C#CCOc1cccc(Nc2ncnc3ccc(NC(=O)CCl)cc23)c1 | -41.6% (active) | -78.6% (active) | 28% | -23.7% (active) | -60.7% (active) | -59.3% (active) | -92.8% (active) | -67.5% (active) | -75.4% (active) | -17.2% (active) |
| O=C(OCc1ccc2c(Cl)cc(Cl)c(O)c2n1)n1cncn1 | 19.3% | 72.6% | 44.9% | 30.5% | 16.3% | 42.5% | 15.4% | -3.18% (active) | 9.57% (active) | 35.5% |
| COc1cc(CNS(=O)(=O)c2ccc(C)cc2)ccc1OCc1cn(-c2ccc(F)cc2)nn1 | 92.5% | 85.1% | 81% | 102% | 97.3% | 83.6% | 56.7% | 71.8% | 102% | 87.9% |
| COc1cccc(/C=C/C(=O)c2cc3c(N)c(C(=O)Nc4ccccc4)sc3nc2C)c1 | -35.1% (active) | -7.47% (active) | 3% (active) | -3.91% (active) | -52.9% (active) | 41.7% | 34.8% | 20.2% | -83.2% (active) | 50.4% |
| Cc1ccc(Cc2cnc(NC(=O)c3cc(Br)cs3)s2)cc1 | 24.4% | 16.3% | 64.5% | 54% | 46.9% | 46.4% | 46% | 44.7% | 54.6% | 61.7% |
| CC[C@]12C=CCN3CC[C@@]4(c5cc(NC(=O)CCC(=O)OCc6cn(Cc7ccc(F)cc7)nn6)c(OC)cc5N(C)[C@H]4[C@@](O)(C(=O)OC)[C@@H]1OC(C)=O)[C@@H]32 | 105% | 103% | 97% | 98.5% | 101% | 93.8% | 112% | 98% | 99.3% | 109% |
| COC(=O)/C(CCC=C(C)C)=C1\[C@@H](OC(C)=O)C[C@@]2(C)[C@H]1C[C@@H](O)[C@H]1[C@@]3(C)CC[C@H](NCCN)[C@@H](C)[C@@H]3CC[C@@]12C | 55% | 33.5% | 73% | 95.1% | 69.1% | 59.6% | 88.3% | 89.5% | 84.5% | 89.2% |
| CN(C)CCNC(=O)c1cccc(-c2cnc3ccc(-c4ccc5c(c4)OCO5)nn23)c1 | 46% | 10.9% | 73.2% | 84.3% | 86.1% | 61.5% | 90.8% | 81.8% | 20.7% | 99.5% |
| C=C(C)[C@@H]1CC[C@]2(C(=O)NCCNCCN)CC[C@]3(C)[C@H](CC[C@@H]4[C@@]5(C)C/C(=C/c6ccncc6)C(=O)C(C)(C)[C@@H]5CC[C@]43C)[C@@H]12 | 91.4% | 96% | 78.1% | 90.2% | 91.2% | 88.8% | 96.3% | 86.6% | 96% | 99.2% |
| COc1ccc(-c2nc3c(c(-c4ccccc4)nn3-c3ccccc3)c(-c3ccc(N4CCOCC4)cc3)c2C#N)cc1 | 91.4% | 105% | 105% | 103% | 84.8% | 101% | 101% | 91.1% | 92.2% | 100% |
| COc1cc(/C=C/C(=O)c2cccc(Nc3nc(Nc4ccccc4)nc(Nc4ccccc4)n3)c2)cc(OC)c1OC | 49.6% | 48.8% | 52.8% | 93.9% | 29.8% | 24.7% | 51% | 64% | 45.3% | 68.9% |

From PubChem BioAssay (NCI)
